Bioassay records from PubChem.
TLR9-MyD88 block: inhibitors of TLR9-MyD88 association in cells, primary screen, cell-based, CHO, BLA complementation, fluorescence. Toll-like receptor 9 (Homo sapiens) + Myeloid differentiation primary response protein …. CCF4 FRET ratio. inhibition, % at 4.98 µM. 0.21% of 340,000 active;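 active means inhibition above the mean over all tested compounds plus 3 SD, cut at about 21% in these data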;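 further: 0% = DMSO only wells and 100% = clavulanate BLA inhibitor control wells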
ABHD5-PLIN5 inh: ABHD5-PLIN5 interaction inhibitors, primary screen, cell lysate, split luciferase complementation, luminescence; inhibition, % at 4 µM; 0.78% of 360,000 active; Split G. princeps luciferase complementation, 4 h;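 active means inhibition above the mean inhibition across every tested compound plus 3 SD, cut at about 22% in these data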;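 further: 0% = DMSO only wells and the 100% control is not disclosed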
Target sequence (Q00G26 whole entry, looked up): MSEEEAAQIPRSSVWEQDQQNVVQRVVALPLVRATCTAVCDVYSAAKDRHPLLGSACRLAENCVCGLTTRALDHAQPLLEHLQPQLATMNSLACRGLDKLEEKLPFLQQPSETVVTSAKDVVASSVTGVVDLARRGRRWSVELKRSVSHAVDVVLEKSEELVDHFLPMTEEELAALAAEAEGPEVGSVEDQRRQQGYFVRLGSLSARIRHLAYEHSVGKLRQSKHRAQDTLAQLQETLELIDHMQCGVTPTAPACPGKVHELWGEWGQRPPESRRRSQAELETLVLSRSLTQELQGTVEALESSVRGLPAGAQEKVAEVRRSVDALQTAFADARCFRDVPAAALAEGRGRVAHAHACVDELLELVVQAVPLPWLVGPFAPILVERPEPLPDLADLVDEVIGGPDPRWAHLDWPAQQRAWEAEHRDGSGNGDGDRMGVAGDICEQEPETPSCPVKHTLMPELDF
Target sequence (Q8WTS1 whole entry, looked up): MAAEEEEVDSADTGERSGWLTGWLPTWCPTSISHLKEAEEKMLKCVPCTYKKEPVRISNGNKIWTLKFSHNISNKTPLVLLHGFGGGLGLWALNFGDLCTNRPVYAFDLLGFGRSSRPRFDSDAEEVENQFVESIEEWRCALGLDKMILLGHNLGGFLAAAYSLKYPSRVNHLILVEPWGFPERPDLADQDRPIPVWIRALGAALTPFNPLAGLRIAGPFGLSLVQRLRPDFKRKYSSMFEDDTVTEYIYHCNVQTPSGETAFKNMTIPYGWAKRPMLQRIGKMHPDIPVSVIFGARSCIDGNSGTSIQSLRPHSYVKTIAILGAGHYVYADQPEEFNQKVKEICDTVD
TLR4 MyD88 comp: inhibitors of TLR4-MyD88 association in cells, primary screen, cell-based, HeLa CL3-4, BLA complementation, FRET ratio; Toll-like receptor 4 (Homo sapiens) + Myeloid differentiation primary response protein …; HeLa CL3-4 TLR4/MyD88 BLA complementation; inhibition, % at 8.4 µM; 0.18% of 200,000 active; AID 861, 2007; in the data active means inhibition above about 25%;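 further: 0% = vehicle and 100% = reference inhibitor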
PRMT1 FP inh: PRMT1 methyltransferase inhibitors, primary screen, biochemical, fluorescence polarization; Protein arginine N-methyltransferase 1 (Homo sapiens), Q99873; recombinant PRMT1, activity-based probe fluorescence polarization; inhibition, % at 2.79 µM; 1.3% of 370,000 active;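 active means inhibition above about 21% made by adding two undisclosed values, limit read from the data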
Granule exo inh: LAMP-1 surface exposure blockers, TALL-104 cells – cell-based, flow cytometry, MLPCN library, primary screen. 0.66% of 360,000 active. inhibition, % at 10 µM. TALL-104 LAMP-1 surface exposure; cells stimulated with thapsigargin and PMA;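 active means inhibition above about 55%, limit read from the data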
NOD2-RIPK2 inh: NOD2-RIPK2 binding disruptors in cells, primary screen, fluorescence, CHO cells, BLA complementation | 0.38% of 360,000 active | CCF4 ratio | inhibition, % at 4.98 µM; in the data active means inhibition above about 21%;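 further: 0% = vehicle only and 100% = reference blocker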
* marks the source's active call; other numbers are inactive results; nt = no result given; ! = not active in a repeat. An excerpt weighted towards active compounds, which were near 2.6% of everything screened.

SMILES	TLR9-MyD88 block	ABHD5-PLIN5 inh	TLR4 MyD88 comp	PRMT1 FP inh	Granule exo inh	NOD2-RIPK2 inh
CCOC(=O)c1c(N2C(=O)CC(Sc3ccccc3C(=O)O)C2=O)sc(C)c1C (configuration not stated)	-2	12	nt	49*	48	9
CC(=O)Nc1sc(N/N=C\c2ccc(O)cc2)nc1-c1cccs1	0	-4	nt	23*	-2	0
CCCCNC(=O)N1CCCC1C(=O)Nc1cccc(OC)c1 (configuration not stated)	nt	nt	nt	2	nt	nt
COC(=O)C(=C/C=C/c1ccco1)C(=O)OC	-8	23*	nt	2	-4	-8
Cc1ccc(C(=O)NN2C(=O)CSC2=S)cc1	-7	-2	7	-2	0	-1
CCOC(=O)C1=C(C)N=c2s/c(=C\c3ccc(OCC(=O)O)c(OC)c3)c(=O)n2C1c1ccc(OC)cc1 (configuration not stated)	2	-7	nt	32*	-4	6
Cc1ccc(NC(=O)CN2C(=O)N/C(=C/c3cc(C)n(-c4cccc(C(=O)O)c4)c3C)C2=O)cc1	2	9	-5	25*	-7	-6
COc1ccc(N2C(=O)c3n[nH]c(C(C)C)c3C2c2ccc(F)cc2)cc1 (configuration not stated)	nt	nt	nt	-2	nt	nt
Nc1nc2c(ncn2[C@@H]2O[C@H](C(=O)N[C@H](Cc3ccccc3)C(=O)O)[C@@H](O)[C@H]2O)c(=O)[nH]1	nt	nt	nt	0	nt	nt
CCOc1ccc(C(=O)C(CCC(CN(C)C)C(=O)c2ccc(OCC)cc2)CN(C)C)cc1 (configuration not stated)	19	49*	10	6	60*	40*
O=C(CSc1nnc(-c2ccccn2)n1Cc1ccco1)c1ccc(-c2ccccc2)cc1	-8	57*	-1	17	6	-6
O=[N+]([O-])c1ccc(SCCc2ccncc2)cc1	-9	-2	nt	24*!	-6	2
Cc1cc(-c2cc(-c3ccc(Cl)cc3)nc(N)c2C#N)co1	-9	9	-35	39*	-1	11
COC(=O)C[C@H]1c2cc(C(F)(F)F)ccc2S(=O)(=O)N1Cc1ccccc1	3	-5	nt	-2	-6	-2
CCOc1cc(NC(=S)Nc2cccc(C)c2)c(OCC)cc1NC(=O)CC(C)C	-6	-5	10	24*	2	-11
C=Cc1c(C)c2cc3[nH]c(cc4nc(cc5nc(cc1[nH]2)C(C)=C5CCC(=O)O)C(CCC(=O)O)=C4C)c(C)c3C=C	-6	6	nt	27*	8	-1
COCCN=C1Sc2ccccc2[C@@H]2C[C@H]3[C@H](CON3C)CN12	nt	nt	nt	24*	nt	nt
Cc1ccccc1OCc1n(CC(=O)OC2CC(C)CCC2C(C)C)c2ccccc2[n+]1C (configuration not stated)	6	15	11	1	90*	1
NCCCC[C@H]1CNC(=O)C(=O)N1CCc1cccc(F)c1	-2	-5	nt	-1	-5	-4
O=C(CSC1=NC(=O)C(Cc2ccccc2)C(=O)N1)NC1CCCCC1 (configuration not stated)	11	-1	23	6	1	4
CN(C(=S)NC(=O)C12CC3CC(CC(C3)C1)C2)c1ccc(O)cc1	-1	-16	nt	26*	3	0
CCN(CCO)c1nc(SC)nc2c1sc1nc(-c3ccco3)c3c(c12)CCC3	-5	2	2	nt	1	-4
CC(C)C[C@@]12C(=O)N(c3cccc(F)c3)C(=O)N1[C@H](c1ccc(Br)cc1)[C@@H]1C(=O)N(C(C)(C)C)C(=O)[C@@H]12	-3	-8	nt	-1	77*	0
O=C(OCC(=O)N1CCN(c2ccccc2)CC1)c1cc(Br)ccc1Cl	-1	2	nt	7	-5	-20
C[C@H]1COc2cc(NCCCN3CCOCC3)ccc2S(=O)(=O)N1	nt	nt	nt	-1	nt	nt
CCN(CC)CCN(C(=O)c1ccc2c(c1)CCCC2)c1nc2cc(OC)c(OC)cc2s1	3	3	nt	nt	56*	-12
COc1ccc(C(=O)CSc2nnc(-c3cccc(Cl)c3)n2Cc2ccco2)cc1	nt	nt	nt	7	nt	nt
CCCN(Cc1ccccc1)C(=S)Nc1ccc(F)cc1	1	-2	-5	-1	0	-6
COC(=O)[C@]12C[C@H](CC(=O)NCc3cccc(C(F)(F)F)c3)C(=O)N(Cc3ccccc3)C1=C[C@H](COCc1ccccc1)O[C@@H]2C	nt	nt	nt	1	nt	nt
Cn1ccc2c(-c3ccc(F)nc3)cc3c(c21)C1CCC3C1 (configuration not stated)	nt	-4	nt	23*	-1	-6
